In the library only some 3.5% were active in any assay of this set; here they are far more common.
BoNT-A LC inh2 = BoNT/A light chain protease inhibitors, primary screen, biochemical, flow cytometry, MLPCN library | Botulinum neurotoxin type A light chain protease (Clostridium botulinum A str. ATCC 3502) | actives 0.17% (n = 360,000) | AID 588499, 2011 | multiplex microsphere protease substrate cleavage | inhibition, % at 10 µM
BoNT F protease = BoNT/F light chain protease inhibitors, primary screen, biochemical, flow cytometry, MLPCN library | inhibition, % at 10 µM | Multiplex microsphere protease cleavage assay | AID 588497, 2011 | Botulinum neurotoxin type F light chain protease (Clostridium botulinum) | actives 0.22% (n = 360,000); in the data active = inhibition above about 35%, passing the limit was not always enough; inconclusive = no clear call, values can overlap the other calls
BJeLR viability = MLPCN primary cell-based screen for lethality selective to Ras in HRASV12 cells; AID 1554, 2009; actives 0.17% (n = 300,000); inhibition, % (no concentration beside the values); BJeLR (HRASV12) viability, CellTiter-Glo ATP luminescence, 48 h; in the data active = inhibition above about 50%; inconclusive = no clear call, values can overlap the other calls
Bead autofluor = counter-screen for toxin protease inhibitors: compound fluorescence | fluorescence intensity (concentration not given with the values) | actives 3.1% (n = 360,000) | compound autofluorescence counterscreen, microsphere flow cytometry; hits give high values; in the data active = fluorescence intensity above about 16000; inconclusive = no clear call, values can overlap the other calls
Anthrax LF prot = Bacillus anthracis LF protease inhibitors, primary screen, biochemical, multiplex microsphere, MLPCN library. Lethal factor (Bacillus anthracis), P15917. multiplex microsphere protease cleavage assay. inhibition, % at 10 µM. actives 0.12% (n = 360,000). AID 588501, 2011
Numbers stand for hits. Rule as the data show it, unless noted: active = inhibition above about 30%; inconclusive = no clear call, values can overlap the other calls; inactive = below that.

What do the screens show for `COc1ccc(CCNC(=O)CSc2nc3cc(Cl)ccc3o2)cc1OC`?
BoNT-A LC inh2: inactive; BoNT F protease: inactive; BJeLR viability: inactive; Bead autofluor: inactive; Anthrax LF prot: inactive

How did CC(C)OC(=O)c1ccc(NC(=O)c2cncc(Br)c2)cc1 do in these assays?
BoNT-A LC inh2: inactive; BoNT F protease: inactive; BJeLR viability: inactive; Bead autofluor: inactive; Anthrax LF prot: inactive

Results for COc1cccc(-c2nc(CS(=O)(=O)CC(=O)NCCC(C)C)c(C)o2)c1 ?
BoNT-A LC inh2: inactive; BoNT F protease: inactive; BJeLR viability: inactive; Bead autofluor: inactive; Anthrax LF prot: inactive

What do the screens show for `CCC(=O)NCCCc1nc(-c2ccccc2)no1`?
BoNT-A LC inh2: inactive; BoNT F protease: inactive; BJeLR viability: inactive; Bead autofluor: inactive; Anthrax LF prot: inactive

What do the screens show for `COC(=O)c1cccc(S(=O)(=O)N2CCC(C)CC2)c1`?
BoNT-A LC inh2: inactive; BoNT F protease: inactive; BJeLR viability: inactive; Bead autofluor: inactive; Anthrax LF prot: inactive

How did C=CCN1CC(c2nc3ccccc3n2Cc2ccccc2)CC1=O (stereo unspecified) do in these assays?
BoNT-A LC inh2: inconclusive; BoNT F protease: inactive; BJeLR viability: inactive; Bead autofluor: 20701; Anthrax LF prot: inactive

Results for COc1ccc(-c2cc3nc(C)cc(C)n3n2)cc1 ?
BoNT-A LC inh2: inactive; BoNT F protease: inactive; BJeLR viability: inactive; Bead autofluor: 20324; Anthrax LF prot: inactive

Results for COC(=O)CCSc1nc(N2CCOCC2)c2c(c1C#N)CC(C)(C)OC2 ?
BoNT-A LC inh2: inactive; BoNT F protease: inactive; BJeLR viability: inactive; Bead autofluor: inactive; Anthrax LF prot: inactive

Results for Cc1ccc(-n2c(Cc3cccn3C)nnc2SCC(=O)NCc2ccco2)cc1 ?
BoNT-A LC inh2: inactive; BoNT F protease: inactive; BJeLR viability: inactive; Bead autofluor: inactive; Anthrax LF prot: inactive

What do the screens show for `CCC(=O)N(CCc1ccccc1)Cc1cc2cc3c(cc2[nH]c1=O)OCO3`?
BoNT-A LC inh2: inactive; BoNT F protease: inactive; BJeLR viability: inactive; Bead autofluor: 21744; Anthrax LF prot: inactive

What do the screens show for `C=C(C)CSC1=C(C#N)C(c2ccccc2Cl)CC(=O)N1` (stereo unspecified)?
BoNT-A LC inh2: inactive; BoNT F protease: inactive; BJeLR viability: inactive; Bead autofluor: 23035; Anthrax LF prot: inactive

Results for Cc1cc(C)n2nc(NCc3ccccc3)nc2n1 ?
BoNT-A LC inh2: inconclusive; BoNT F protease: inactive; BJeLR viability: inactive; Bead autofluor: 20633; Anthrax LF prot: inactive

What do the screens show for `Cc1onc(-c2ccccc2Cl)c1C(=O)OCC(=O)Nc1ccc2c(c1)OCO2`?
BoNT-A LC inh2: inactive; BoNT F protease: inactive; BJeLR viability: inactive; Bead autofluor: inactive; Anthrax LF prot: inactive

Results for COc1ccc(C2SCC(=O)Nc3c2c(C)nn3-c2ccccc2)cc1OC (stereo unspecified) ?
BoNT-A LC inh2: inactive; BoNT F protease: inactive; BJeLR viability: inactive; Bead autofluor: 23949; Anthrax LF prot: inactive

What do the screens show for `CCOC(=O)C1CCCN(CC(O)COc2ccccc2C(C)=O)C1` (stereo unspecified)?
BoNT-A LC inh2: inactive; BoNT F protease: inactive; BJeLR viability: inactive; Bead autofluor: 22881; Anthrax LF prot: inactive

How did COc1ccc(-[n+]2c(C)cc(/C=C3\Sc4ccccc4N3C)cc2C)cc1 do in these assays?
BoNT-A LC inh2: 68; BoNT F protease: inactive; BJeLR viability: inactive; Bead autofluor: inactive; Anthrax LF prot: inactive

What do the screens show for `CCC1(CC)C(=O)C2=C3C1[C@H](C(=O)OC)C=C(C(=O)OC)C[C@H]3[C@H]1C(=O)N(CC(=O)OC)C(=O)[C@H]1[C@H]2C` (stereo partly specified)?
BoNT-A LC inh2: inactive; BoNT F protease: inactive; BJeLR viability: inactive; Bead autofluor: inactive; Anthrax LF prot: inactive

How did O=C(OCC(=O)N1CCc2ccccc21)c1ccc(Cl)nc1 do in these assays?
BoNT-A LC inh2: inactive; BoNT F protease: inactive; BJeLR viability: inactive; Bead autofluor: 23913; Anthrax LF prot: inactive

What do the screens show for `Oc1ccccc1C=NN=Cc1c(O)ccc2ccccc12`?
BoNT-A LC inh2: inactive; BoNT F protease: inactive; Bead autofluor: inactive; Anthrax LF prot: inactive

Results for CCCCCCCCCCS(=O)(=O)N/N=C/c1ccc([N+](=O)[O-])cc1 ?
BoNT-A LC inh2: inconclusive; BoNT F protease: inactive; BJeLR viability: inactive; Bead autofluor: 21737; Anthrax LF prot: inactive

Results for NC(=O)NS(=O)(=O)Oc1ccccc1 ?
BoNT-A LC inh2: inactive; BoNT F protease: inactive; BJeLR viability: inactive; Bead autofluor: inactive; Anthrax LF prot: inactive

Results for O=C(CCCl)Nc1cc(SCCO)cc([N+](=O)[O-])c1 ?
BoNT-A LC inh2: inactive; BoNT F protease: inactive; BJeLR viability: inactive; Bead autofluor: 20902; Anthrax LF prot: inactive

Results for CCOC(=O)c1c(-c2ccccc2)oc2ccc(O)c(CN3CCCC3)c12 ?
BoNT-A LC inh2: inactive; BoNT F protease: inactive; BJeLR viability: inactive; Bead autofluor: 17165; Anthrax LF prot: inactive

How did CCC(C)c1c(O)nc(SCC(=O)N2CCOCC2)[nH]c1=O (stereo unspecified) do in these assays?
BoNT-A LC inh2: inactive; BoNT F protease: inactive; BJeLR viability: inactive; Bead autofluor: 17264; Anthrax LF prot: inactive

What do the screens show for `COc1ccc(OC)c(/C=N/NC(=O)CCc2c(C)n[nH]c2C)c1`?
BoNT-A LC inh2: inactive; BoNT F protease: 40.5; BJeLR viability: inactive; Bead autofluor: inactive; Anthrax LF prot: inactive

How did O=C(Cn1cnc2ccccc2c1=O)Nc1ccc2c(c1)CCC2 do in these assays?
BoNT-A LC inh2: inactive; BoNT F protease: inactive; BJeLR viability: inactive; Bead autofluor: 23574; Anthrax LF prot: inactive

Results for CC1Oc2ccccc2N(CC(=O)Nc2ccccc2F)C1=O (stereo unspecified) ?
BoNT-A LC inh2: inactive; BoNT F protease: inactive; BJeLR viability: inactive; Bead autofluor: inactive; Anthrax LF prot: inactive

How did COc1cc(C2=NOC(C(=O)NCc3cccs3)C2)cc(OC)c1OC (stereo unspecified) do in these assays?
BoNT-A LC inh2: inactive; BoNT F protease: inactive; BJeLR viability: inactive; Bead autofluor: inactive; Anthrax LF prot: inactive

How did Fc1ccccc1SCc1nnc(-c2ccccc2Br)o1 do in these assays?
BoNT-A LC inh2: inactive; BoNT F protease: inactive; BJeLR viability: inactive; Bead autofluor: inactive; Anthrax LF prot: inactive

Results for Cc1csc(NC(=O)C2CCCN2C(=O)Oc2ccccc2)n1 (stereo unspecified) ?
BoNT-A LC inh2: inactive; BoNT F protease: inactive; BJeLR viability: inactive; Bead autofluor: 22986; Anthrax LF prot: inactive

What do the screens show for `CC(O)c1cccc(N=Cc2ccc3ccccc3c2O)c1` (stereo unspecified)?
BoNT-A LC inh2: inactive; BoNT F protease: inconclusive; BJeLR viability: inactive; Bead autofluor: inactive; Anthrax LF prot: 41.9

How did Cc1cc2ccccc2n1CCNC(=O)c1cccs1 do in these assays?
BoNT-A LC inh2: 78.7; BoNT F protease: inactive; BJeLR viability: inactive; Bead autofluor: inactive; Anthrax LF prot: inactive

How did COC(=O)c1ccc(Sc2ccc(C)cc2)c(N)c1 do in these assays?
BoNT-A LC inh2: inactive; BoNT F protease: inactive; BJeLR viability: inactive; Bead autofluor: 24100; Anthrax LF prot: inactive

What do the screens show for `CCOC(=O)C1CCCN(Cc2c(F)cccc2Cl)C1` (stereo unspecified)?
BoNT-A LC inh2: inactive; BoNT F protease: inactive; BJeLR viability: inactive; Bead autofluor: 20111; Anthrax LF prot: inactive

What do the screens show for `Cc1cc(NC(=O)c2nn3cccnc3c2Cl)no1`?
BoNT-A LC inh2: inactive; BoNT F protease: inactive; BJeLR viability: inactive; Bead autofluor: 21821; Anthrax LF prot: inactive

Source: PubChem (several laboratories)
